Laboratory results as given in PubChem BioAssay (NCATS).
The list shows a part of the results. Inconclusive results are not listed. Activity calls are given as the source filed them. The call rests on the fitted dose curve; in most records, active means well fitted inhibition curve with a large enough effect; inconclusive means small, poorly fitted or top-dose-only effect; inactive means flat fitted curve, though single readings scatter.

Assay: qHTS Assay for Inhibitors of Fructose-1,6-bisphosphate Aldolase from Giardia Lamblia: Coupling assay counterscreen confirmation (AID 2795); further: nearly all actives have a fitted effect of over 55% in size
Conditions: GAPDH coupling enzyme counterscreen, biochemical; series mostly up to 57.5 µM
How it was run: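 Concentration-response counterscreen (up to 57.5 uM final) of aldolase-screen hits against coupling enzymes only. Substrate, coupling system and AmpLite Red were added after a 10 min RT preincubation; fluorescence was taken 20 min later at 525/598 nm.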

Which outcome does the source give for O=S(=O)(c1ccc(NC(=S)NN=C(C2CC2)C2CC2)cc1)N1CCOCC1 here?
Its outcome is “inactive”.

Which outcome does the source give for Cc1cc(C)n(-c2ccc(Cl)c(C(=O)O)n2)n1 here?
Its outcome is “inactive”.

Which outcome does the source give for Cn1c(=O)[nH]c(=O)c2c1[nH]c(=S)n2Cc1ccccc1 here?
The outcome was “inactive”.

For COc1cc(CN2CCN(Cc3ccc(C)cc3)CC2)c([N+](=O)[O-])cc1OC, which outcome is on record?
The outcome was “inactive”.

For Cc1nnc(SCC2=C(C(=O)O)N3C(=O)C(NC(=O)Cn4nc(C)c(Cl)c4C)C3SC2)s1 (configuration not stated), which outcome is on record?
The outcome was “inactive”.

Which outcome does the source give for COc1ccc(Cl)cc1C(=O)NNC(=O)c1nc2nc(C)cc(C)n2n1 here?
Its outcome is “inactive”.

Which outcome does the source give for COc1ccc(C(=O)NC(=S)N2CCCCC2c2cccnc2)cc1OC (configuration not stated) here?
Its outcome is “inactive”.
